Results filed as inconclusive are left out. A number with no mark means an inactive call. Calls come from the whole dose curve; as a rule, active = well fitted cell-killing curve with a large enough effect in the repeat runs; inconclusive = weak or mixed curves, or effect the other way; inactive = no such curve, though single readings can be large or run the other way.
Experiment: qHTS assay to identify small molecule antagonists of the vitamin D receptor (VDR) signaling pathway - cell viability counter screen (AID 743225); note: nearly all actives have a fitted effect of over 50% in size
Conditions: VDR-bla HEK293T viability, CellTiter-Glo luminescence, 16 h; series mostly up to 61 µM; viability change, negative = cytotoxic: at the top concentration
How it was run: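 Cytotoxicity toward the VDR-bla HEK 293T line was scored by ATP-based CellTiter-Glo luminescence, read in the wells already used for the beta-lactamase readout after 16 h compound treatment under 3 nM 1-alpha,25-dihydroxyvitamin D3 stimulation.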
With `COc1ccccc1N1CCN(CC(O)COc2cc(OC)c(OC)c(OC)c2)CC1` (stereo not drawn) the “viability change, negative = cytotoxic” value was -4.62%.
In the case of `CC(=O)O[C@@H]1CC2C3CCc4cc(OC(=O)c5ccccc5)ccc4C3CCC2(C)[C@H]1OC(C)=O` (stereo partly drawn), the “viability change, negative = cytotoxic” value is reported as 1.81%.
In the case of `C/C=C(\C)C=O`, the “viability change, negative = cytotoxic” value is reported as 4.07% [at 78.8 µM].
In the case of `CCCCCCCCCCCCCCBr`, the “viability change, negative = cytotoxic” value is reported as 1.93% [at 78.8 µM].
For `NNC(=O)CCCCC(=O)NN`, the “viability change, negative = cytotoxic” value was -2.11%.
For `Nc1nc(Cl)cc(Cl)n1`, the “viability change, negative = cytotoxic” value was 2.43%.
In the case of `C=CCON/C(CCC)=C1\C(=O)CC(C)(C)C(C(=O)OC)=C1O`, the “viability change, negative = cytotoxic” value is reported as 1.22%.
With `CCCCOCCCC` the “viability change, negative = cytotoxic” value was 0%.
In the case of `CCCC(C)C(O)CC` (stereo not drawn), the “viability change, negative = cytotoxic” value is reported as 12.6%.
With `Cc1cc(C)c(N)c(Cl)c1` the “viability change, negative = cytotoxic” value was -26.7%.
With `CC(C)(C)OC(=O)c1ccccc1C(=O)O` the “viability change, negative = cytotoxic” value was -34.6%.
With `C=CC(=O)OCC[N+](C)(C)C` the “viability change, negative = cytotoxic” value was -27.1% [at 78.8 µM].
With `CC/C=C\CCOC(=O)c1ccccc1` the “viability change, negative = cytotoxic” value was -9.93%.
In the case of `O=P(O)(O)C(O)(Cc1cccnc1)P(=O)(O)O`, the “viability change, negative = cytotoxic” value is reported as 2.38%.
For `CCN1CCN(C(=O)N[C@@H](C(=O)N[C@@H]2C(=O)N3[C@@H]2SC(C)(C)[C@H]3C(=O)O)c2ccccc2)C(=O)C1=O`, the “viability change, negative = cytotoxic” value was -2.79%.
For `COC(=O)N/N=C/c1c[n+]([O-])c2ccccc2[n+]1[O-]`, the “viability change, negative = cytotoxic” value was 1.5%.
For `CCCCCCCCCCCCCCCC(=O)OC`, the “viability change, negative = cytotoxic” value was -2.42% [at 28.5 µM].
For `Cc1ccccc1C#N`, the “viability change, negative = cytotoxic” value was -9.01%.
In the case of `C[C@H]1COc2c(C3(N)CC3)c(F)cc3c(=O)c(C(=O)O)cn1c23`, the “viability change, negative = cytotoxic” value is reported as -18.5%.
With `CC(C)=CCC/C(C)=C\C#N` the “viability change, negative = cytotoxic” value was 13.6%.
For `N#CC1(N)CCCCC1`, the “viability change, negative = cytotoxic” value was 0.919% [at 78.8 µM].
With `NCC1CCC(C(=O)Oc2ccc(CCC(=O)O)cc2)CC1` (stereo not drawn) the “viability change, negative = cytotoxic” value was 7.09%.
With `O=S(=O)(O)CC(O)CCl` (stereo not drawn) the “viability change, negative = cytotoxic” value was 2.33%.
In the case of `CCCCCCCCCCCCCCCC/C=C/C1CC(=O)OC1=O` (stereo not drawn), the “viability change, negative = cytotoxic” value is reported as 16.9%.
For `Cc1ccc(Br)cc1`, the “viability change, negative = cytotoxic” value was 7.31%.
With `CCCCCCCCOCCC#N` the “viability change, negative = cytotoxic” value was 6.91%.
With `CCCOc1ccc(C(=O)OCCN(CC)CC)cc1N` the “viability change, negative = cytotoxic” value was -7.85%.
With `NC(=O)CC[C@@H](N)C(=O)O` the “viability change, negative = cytotoxic” value was -2.33%.
With `CO/N=C(\C(=O)O)c1csc(NC(=O)CCl)n1` the “viability change, negative = cytotoxic” value was 9.95%.
With `C=CCOC(=O)CCCCCCCC` the “viability change, negative = cytotoxic” value was 10.2% [at 78.8 µM].
With `O=C1CC2(CCCC2)CC(=O)N1CCNCC1COc2ccccc2O1` (stereo not drawn) the “viability change, negative = cytotoxic” value was -0.818%.
With `O=S(=O)(O)c1cc(I)c(O)c2ncccc12` the “viability change, negative = cytotoxic” value was 4.16%.
In the case of `CCCCN1C(=O)c2ccccc2C1=O`, the “viability change, negative = cytotoxic” value is reported as 13.3% [at 78.8 µM].
With `CC(C)OC(=O)C(C(=O)OC(C)C)=C1SC=CS1` the “viability change, negative = cytotoxic” value was 2.93%.
In the case of `COC(=O)c1ccc(C(=O)O)cc1`, the “viability change, negative = cytotoxic” value is reported as 4.56%.
For `C=CCN(CC=C)CC=C`, the “viability change, negative = cytotoxic” value was 7.15%.
With `BrCCOc1ccccc1` the “viability change, negative = cytotoxic” value was 5.79% [at 78.8 µM].
In the case of `CC(=O)c1ccc(O)c(C(N)=O)c1`, the “viability change, negative = cytotoxic” value is reported as 19%.

— PubChem BioAssay (Tox21)
% is set by controls: 0 for no effect and ±100 for the full control effect.
